Screening results: PubChem, Broad Institute
Shown is part of a subset that was picked to be rich in hits.
T cruzi growth-1: T. cruzi intracellular proliferation inhibitors, primary screen, cell-based, beta-gal Tulahuen parasites, NIH3T3 host, luminescence; AID 624255, 2012; hit rate 5.9% among 77,000; T. cruzi beta-gal in NIH3T3, GalScreen luminescence, 90 h; inhibition, % at 8.34 µM;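 active = mean inhibition above about 93%, with at least 55% of replicates each passing it, limit read from the data, passing the limit was not always enough; inconclusive = only one of those two conditions holds; inactive = neither condition holds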
C diff growth: C. difficile growth inhibitors, primary screen, HTS | Clostridium difficile clinical isolate growth, OD600, 24 h; active compounds read low | growth activity, negative = inhibition, % at 16 µg/mL (by protocol) | hit rate 0.25% among 86,000;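 active = mean growth activity at or below -80% and every replicate also at or below -80%; inconclusive = mean at or below -80% but some replicate above -80%; inactive = mean growth activity above -80%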
T cruzi growth-2: T. cruzi intracellular proliferation inhibitors, confirmation, cell-based, NIH3T3 host, beta-gal parasite, luminescence, cherry-pick; T. cruzi beta-gal in NIH3T3, GalScreen luminescence, 90 h; inhibition, % at 8.35 µM; hit rate 72% among 5,600; AID 651739, 2012; shares compounds with T cruzi growth-1;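 active = mean replicate inhibition above about 95% and at least 55% of replicates individually reaching it, limit read from the data; inconclusive = only one of the two criteria is met; inactive = neither criterion is met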
T cruzi growth-3: inhibitors of intracellular T. cruzi replication, confirmation, NIH3T3 host cells, beta-gal parasites, cherry-pick, set 2. shares compounds with T cruzi growth-1. T. cruzi beta-gal in NIH3T3, GalScreen luminescence, 90 h. inhibition, % at 2.09 µM. hit rate 21% among 5,600;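 active = mean inhibition above about 95%, with at least 55% of replicates also reaching it, limit read from the data; inconclusive = meets just one of the two conditions; inactive = meets neither condition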
NIH3T3 tox: cytotoxicity in mouse NIH/3T3 fibroblasts, confirmation, cytotoxicity control for T. cruzi proliferation inhibitor project, cell-based, cherry-pick, single point. shares compounds with T cruzi growth-1. NIH/3T3 viability, CellTiter-Glo ATP luminescence, 90 h. cytotoxicity (signal decrease), % at 8.35 µM. hit rate 14% among 5,600;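 active = mean signal decrease across replicates above about 35% based on untreated-well scatter, with enough replicates individually passing, limit read from the data; inconclusive = no rule stated though some were filed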
NIH3T3 tox 2: NIH/3T3 fibroblast cytotoxicity, confirmation, cytotoxicity control, cell-based, cherry-pick, single point, set 2 | shares compounds with T cruzi growth-1 | NIH/3T3 viability, CellTiter-Glo ATP luminescence, 90 h | inhibition, % at 24.9 µM | hit rate 56% among 5,600 | AID 651744, 2012;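 active = mean loss of cell viability signal at or above a set limit, and enough replicates individually reaching it; inconclusive = meets only the mean limit or only the replicate share; inactive = meets neither condition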
Hits are given with their value; . = inactive; ? = inconclusive; / = not tested or not shown.

SMILES	T cruzi growth-1	C diff growth	T cruzi growth-2	T cruzi growth-3	NIH3T3 tox	NIH3T3 tox 2
COCCNC(=O)C[C@H]1C[C@H]2c3cc(NC(=O)c4ccc5c(c4)OCO5)ccc3O[C@H]2[C@@H](CO)O1	/	.	/	/	/	/
CC(C)CC#Cc1cnc2c(c1)C(=O)N([C@@H](C)CO)C[C@H](C)[C@@H](CN(C)Cc1cccc(F)c1)O2	102.4	.	107.6	.	.	105.0
C[C@@H]1CN([C@@H](C)CO)C(=O)c2cc(NS(=O)(=O)c3ccc(Cl)cc3)ccc2O[C@@H](C)CCCCO[C@@H]1CN(C)Cc1ccc(C(F)(F)F)cc1	95.6	.	.	115.6	.	93.3
Cc1ccc(S(=O)(=O)N(C)C[C@H]2OCCCC[C@H](C)Oc3ccc(NS(=O)(=O)c4cccs4)cc3C(=O)N([C@H](C)CO)C[C@@H]2C)cc1	.	/	/	/	/	/
CNC[C@H]1OCCCC[C@@H](C)Oc2ccc(NC(=O)CCC(F)(F)F)cc2C(=O)N([C@@H](C)CO)C[C@H]1C	.	.	/	/	/	/
O=C(Nc1ccc(C(F)(F)F)cc1)N[C@@H]1C=C[C@@H](CC(=O)N2CCCCC2)O[C@@H]1CO	.	/	/	/	/	/
COCCCNC(=O)[C@]1(Cc2ccccc2N=[N+]=[N-])N=C(c2ccc(OCCCO)cc2)O[C@@H]1c1ccccc1N=[N+]=[N-]	/	.	/	/	/	/
CCCC#Cc1ccc([C@H]2[C@@H](C#N)N(C(=O)C3CCCC3)[C@H]2CO)cc1	98	.	.	106	.	43
COc1cccc(S(=O)(=O)N(C)C[C@@H]2Oc3ncccc3C(=O)N([C@H](C)CO)C[C@@H]2C)c1	.	.	/	/	/	/
N#Cc1cccc(-c2ccc([C@@H]3[C@@H](CO)N4CCCCN(C(=O)Nc5cccc(F)c5)C[C@@H]34)cc2)c1	104	.	110	.	.	87
O=C(Nc1ccccc1F)N1CC(=O)N2[C@H](C1)[C@H](c1ccc(C#Cc3ccccc3)cc1)[C@@H]2CO	/	.	/	/	/	/
Cc1ccc(S(=O)(=O)N(C)C[C@@H]2OCCCC[C@@H](C)Oc3ccc(NC(=O)Nc4ccccc4)cc3C(=O)N([C@H](C)CO)C[C@H]2C)cc1	109	.	109	108	.	.
COc1ccc(NC(=O)N2CCCCN3[C@H](CO)[C@H](c4ccc(C#Cc5ccccn5)cc4)[C@@H]3C2)cc1	.	.	/	/	/	/
COc1ccc(S(=O)(=O)N2CC[C@@H]3[C@@H](CO)Nc4ccc(-c5ccc(C#N)cc5)cc4[C@@H]32)cc1	.	.	/	/	/	/
C[C@H](CO)N1C[C@H](C)[C@@H](CN(C)S(=O)(=O)c2cn(C)cn2)Oc2cc(C#Cc3cccc(F)c3)ccc2S1(=O)=O	.	.	/	/	/	/
COc1ccc(C#Cc2ccc([C@H]3[C@H](CO)N4CCCCN(S(=O)(=O)c5ccccc5)C[C@@H]34)cc2)cc1	.	.	/	/	/	/
C[C@@H]1CCCCO[C@@H](CN(C)Cc2ccc(Cl)c(Cl)c2)[C@@H](C)CN([C@@H](C)CO)C(=O)c2cc(NS(=O)(=O)c3cccs3)ccc2O1	?	.	97.0	.	.	51.2
C[C@H]1CCCCO[C@H](CN(C)C(=O)Nc2ccc3c(c2)OCO3)[C@@H](C)CN([C@@H](C)CO)C(=O)c2cc(NC(=O)Cc3ccccc3)ccc2O1	?	.	.	.	.	.
CCCNC(=O)[C@@H]1[C@@H](CO)[C@@H]2Cn3c(ccc(-c4cccc(OC)c4)c3=O)[C@@H]2N1Cc1nccs1	/	.	/	/	/	/
C[C@H]1CN([C@@H](C)CO)S(=O)(=O)c2ccc(C#Cc3ccccc3)cc2O[C@@H]1CN(C)C(=O)Cc1ccccn1	105.4	.	104.9	.	.	50.6
C[C@@H]1CN([C@@H](C)CO)C(=O)c2cccc(NC(=O)c3nc4ccccc4s3)c2O[C@H]1CN(C)Cc1ccc(-c2ccccc2)cc1	.	.	/	/	/	/
C[C@@H]1CCCCO[C@@H](CN(C)S(=O)(=O)c2ccc(F)cc2)[C@@H](C)CN([C@@H](C)CO)C(=O)c2cc(NC(=O)Nc3cccc4ccccc34)ccc2O1	.	.	/	/	/	/
COCCNC(=O)[C@@H]1[C@@H](CO)[C@@H]2Cn3c(ccc(C4=CCCCC4)c3=O)[C@H]1N2C(=O)C1CCCC1	/	.	/	/	/	/
COCC#Cc1cnc2c(c1)C(=O)N([C@@H](C)CO)C[C@H](C)[C@H](CN(C)C(=O)C1CC1)O2	.	/	/	/	/	/
C[C@@H]1CN([C@H](C)CO)S(=O)(=O)c2ccc(C#CC3CC3)cc2O[C@H]1CN(C)CC1CCOCC1	?	.	101	.	50	91
SMILES	T cruzi growth-1	C diff growth	T cruzi growth-2	T cruzi growth-3	NIH3T3 tox	NIH3T3 tox 2
C/C=C/c1cnc2c(c1)C(=O)N([C@H](C)CO)C[C@@H](C)[C@H](CN(C)S(=O)(=O)c1ccccc1F)O2	/	.	/	/	/	/
C/C=C/c1ccc([C@@H]2[C@@H](CN(CC)C(=O)CC)N(C(=O)C3CCC3)[C@H]2CO)cc1	.	.	/	/	/	/
O=S(=O)(c1cccs1)N1CCCCN2[C@@H](CO)[C@@H](c3ccc(/C=C/c4ccccc4)cc3)[C@@H]2C1	.	.	/	/	/	/
CCS(=O)(=O)Nc1ccc2c(c1)C(=O)N(C)[C@H]1CC[C@H](CC(=O)Nc3ccccc3)O[C@H]1CO2	.	.	/	/	/	/
C[C@@H]1CN([C@@H](C)CO)S(=O)(=O)c2ccc(-c3ccncc3)cc2O[C@H]1CN(C)Cc1ccccn1	114	.	105	103	.	36
C[C@@H]1CN([C@H](C)CO)S(=O)(=O)c2ccc(-c3ccc(C(=O)N(C)C)cc3)cc2O[C@H]1CN(C)C(=O)C1CCC1	.	.	/	/	/	/
C[C@H]1CN([C@@H](C)CO)C(=O)c2cc(NC(=O)Nc3cccc4ccccc34)ccc2O[C@H]1CN(C)Cc1ccc(Cl)c(Cl)c1	?	.	96	.	.	.
COc1ccc(NC(=O)Nc2ccc3c(c2)C(=O)N([C@H](C)CO)C[C@H](C)[C@@H](CN(C)Cc2ccc4c(c2)OCO4)OCCCC[C@H](C)O3)cc1	?	.	105	.	.	.
C[C@@H]1CCCCO[C@@H](CN(C)C(=O)Cc2ccccc2)[C@@H](C)CN([C@@H](C)CO)C(=O)c2cc(NC(=O)NC3CCCCC3)ccc2O1	.	.	/	/	/	/
C[C@@H]1CN([C@@H](C)CO)S(=O)(=O)c2ccc(-c3ccc(C(=O)N(C)C)cc3)cc2O[C@H]1CN(C)C(=O)C1CCC1	.	.	/	/	/	/
COCC(=O)N1CCCCN2[C@H](CO)[C@@H](c3ccc(C#Cc4ccccc4)cc3)[C@H]2C1	.	.	/	/	/	/
CN1c2ccc(-c3ccccc3F)cc2[C@H]2[C@H](CCN2S(=O)(=O)c2ccc(F)cc2)[C@@H]1CO	113.3	.	98.8	98.3	.	79.8
COc1ccccc1C#Cc1ccc([C@H]2[C@@H](C#N)N(C(=O)C3CCC3)[C@@H]2CO)cc1	?	.	106	108	.	96
CNC[C@@H]1Oc2ccc(NC(=O)Cn3cnnn3)cc2C(=O)N([C@H](C)CO)C[C@H]1C	.	.	/	/	/	/
